Laboratory results taken from PubChem BioAssay.
Unmarked numbers belong to inactive results. Active and inactive are the calls of the source. Unless noted, the rule behind the calls is not given here.

Assay: Pseudomonas biofilm growth suppression – PAO1 strain, BacTiter-Glo luminescence, LB-PBS, primary screen (AID 1144)
Conditions: P. aeruginosa PAO1 biofilm, 12 h, higher = more signal

| SMILES | z-score |
| --- | --- |
| O=C1OCCC/C=C\[C@H]2OC34C=CCN(c5ccc6ccccc6c5)C(=O)[C@H]3N(CCCCCO)C(=O)[C@@H]4C12 (stereo partly specified) | 2.33 |
| CN1C(=O)C2C=CC(C(O)c3ccccc3)N(N3CCCCC3)C2C1=O (stereo unspecified) | -0.127 |
| C=C(C(=O)CC[C@H](OC(C)=O)c1ccccc1OCCO)C(C)C | -0.679 |
| C=C(CCCC)C(=O)CC[C@@H](OC(C)=O)c1ccc(CO)o1 | -0.905 |
| CC(C)(C)OC(=O)CC[C@]1(C(=O)NCCN2CCOCC2)COC(c2ccc(OCCCO)cc2)=N1 | -0.192 |
| C=CCOC(=O)[C@H]1[C@@H]2C(=O)O[C@@H](c3ccccc3)[C@@H](c3ccccc3)N2[C@@H](c2ccc(OCCOC(=O)[C@H]3C[C@H]4C(=O)N[C@@H](CCCCN(C)C)C(=O)N4[C@H]3c3cccc(OCCO)c3)cc2)[C@]12C(=O)Nc1ccc(I)cc12 | 0.772 |
| [N-]=[N+]=Nc1ccccc1C[C@]1(C(=O)NCc2ccccc2)N=C(c2ccc(OCCCO)cc2)O[C@H]1c1ccccc1N=[N+]=[N-] | 0.0249 |
| CCOC(=O)C1=CC[C@@H](c2ccccc2)N(S(=O)(=O)c2ccc(C)cc2)[C@H]1c1ccc(CC)cc1 | 1.17 |
| COCC(=C=CC[C@H](O)c1ccccc1OCCO)CCO | -0.109 |
| COc1ccc(C(=O)Nc2ccc(CN3C(=O)[C@]4(O[C@H](CC(=O)N5CCC[C@H]5CO)[C@@H]([Si](C)(C)c5ccc(OC)cc5)[C@@H]4C)c4ccccc43)cc2)cc1 | -0.00818 |
| C=C(C)[C@@H]1CC=C(C(O)C2C=CC3C(=O)NC(=O)C3N2Nc2ccc(Cl)cc2Cl)CC1 (stereo partly specified) | -0.995 |
| O=C1O[C@@H](c2ccccc2)[C@@H](c2ccccc2)N2[C@@H](c3ccc(OCCO)cc3)[C@]3(C(=O)Nc4ccc(C#CCCO)cc43)[C@@H](C(=O)NC[C@H](O)c3ccccc3)[C@H]12 | -0.703 |
| O=C1[C@H]2C=C(Br)[C@H](C[C@@H]2OCCCCCCO)[C@@]12CO2 | 0.41 |
| C=CCNC(=O)[C@@H]1[C@H]2C(=O)O[C@H](c3ccccc3)[C@H](c3ccccc3)N2[C@H](c2ccc(OCCO)cc2)[C@@]12C(=O)N(C(=O)OCCOC)c1ccc(C#CCNC(N)=O)cc12 | 0.388 |
| O=C1NC(=O)C2C1C=CC(C(O)c1ccc(I)cc1)N2Nc1ccccn1 (stereo unspecified) | -0.833 |
| COc1cc2c(cc1OC)CN(C(=O)[C@H]1[C@@H]3C(=O)O[C@@H](c4ccccc4)[C@@H](c4ccccc4)N3[C@@H](c3ccccc3OCCO)[C@]13C(=O)Nc1ccc(C#CCCO)cc13)CC2 | 0.677 |
| C=CCC(OC(C)=O)[C@@H]1[C@@H](N(Cc2ccc(-c3cccc(C(F)(F)F)c3)o2)C(=O)c2cccc3ccccc23)c2cc(OCCCO)ccc2N1C(=O)Cc1ccc2ccccc2c1 (stereo partly specified) | 0.318 |
| C=CCN1C(=O)[C@]2(O[C@H](CCO)[C@@H]([Si](C)(C)c3ccc(OC)cc3)[C@@H]2C)c2cc(N(C=O)c3ccccc3)ccc21 | -0.2 |
| COC(=O)c1c2oc(c1C(=O)OC)C(=O)NC1(CCCCC1)c1cn(nn1)C[C@H](Cc1ccccc1)NC(=O)N[C@H](CO)CC2 | -0.926 |
| CCN(CC)c1ccc(N2CC=CC34O[C@@H]5C=CCOC(=O)[C@@H]5[C@H]3C(=O)N(CCCCCCO)[C@@H]4C2=O)cc1 (stereo partly specified) | -0.593 |

Assay: basal CRE-LacZ reporter activity in PC12 – cell-based, unstimulated, primary screen (AID 1145)
Conditions: no forskolin, luminescence, 4.5 h, higher = more signal, called active from +8 up or from −8 down

| SMILES | z-score |
| --- | --- |
| COC(=O)[C@@]1(Cc2ccc(OC)cc2)[C@H]2c3cc(C(=O)N4CCCC4)n(CCc4ccc(O)c(O)c4)c3C[C@H]2CN1C(=O)c1ccccc1 | 1.54 |
| CC(CO)N1C(=O)[C@@H]2C3C(=O)OCCC/C=C\[C@H]3OC23C=CCN(CCN2CCOCC2)C(=O)[C@@H]13 (stereo partly specified) | -0.476 |
| CC1CC/C=C\[C@H]2OC34C=CCN(Cn5nnc6ccccc65)C(=O)[C@H]3N(CCCCCO)C(=O)[C@@H]4C2C(=O)O1 (stereo partly specified) | 0.0524 |
| COC(=O)C(CC#Cc1ccc2c(c1)[C@]1(C(=O)N2)[C@H](c2ccccc2OCCO)N2[C@H](c3ccccc3)[C@H](c3ccccc3)OC(=O)[C@H]2[C@@H]1C(N)=O)C(=O)OC | -0.0515 |
| COC(=O)[C@@]1(Cc2ccc(OC)cc2)[C@H]2c3cc(C(=O)N4CCCC4)n(CCSCCO)c3C[C@H]2CN1C(=O)c1ccccc1 | 1.34 |
| C=CC[C@@]1(C(=O)N2CCCCC2)N=C(c2ccc(OCCCO)cc2)O[C@@H]1c1ccccc1CN=[N+]=[N-] | 3.77 |
| CCOC(=O)C1=C[C@@H](C(C)C)N(S(=O)(=O)c2ccc(C)cc2)[C@H]1c1ccccc1F | -0.527 |
| NC(=O)[C@@]1(Cc2ccccc2)N=C(c2ccc(OCCCO)cc2)O[C@H]1c1ccccc1 | 1.37 |
| COc1cc2c(cc1O)C(c1cccs1)N(Cc1ccc([N+](=O)[O-])o1)CC2 (stereo unspecified) | 0.209 |
| COCCCNC(=O)[C@@]1(Sc2ccc(C)cc2)CC(=O)N(Cc2ccccc2Cl)[C@@H]1c1ccc(CO)cc1 | -0.374 |
| O=C1N(CCS(=O)(=O)c2ccccc2)c2ccccc2[C@@H]2OC(c3ccc(OCCCO)cc3)=N[C@]12Cc1ccccc1 | 1.26 |
| [N-]=[N+]=Nc1ccccc1C[C@]1(C(=O)N2CCCCC2)COC(c2ccc(OCCCO)cc2)=N1 | 1.01 |
| COc1ccc(CCNC(=O)[C@@]2(c3ccc([N+](=O)[O-])cc3)CC(=O)N(CC34CC5CC(CC(C5)C3)C4)[C@@H]2c2ccc(CO)cc2I)cc1 | 0.378 |
| NCCCCCNC(=O)[C@H]1C[C@H]2C(=O)N3CCC[C@H]3C(=O)N2[C@H]1c1ccc(O)cc1 | 0.285 |
| COCCCNC(=O)[C@@]1(CCS(=O)(=O)c2ccccc2)N=C(c2ccc(OCCCO)cc2)O[C@H]1c1ccccc1N=[N+]=[N-] | 0.0451 |
| COc1ccc([Si](C)(C)[C@@H]2[C@@H](CCn3cc(CCO)nn3)O[C@]3(C(=O)N(Cc4cccc(N5C(=O)c6cccc7cccc5c67)c4)c4ccccc43)[C@H]2C)cc1 | 2.93 |
| O=C1OCCC/C=C\[C@H]2OC34C=CCN(c5ccc6ccccc6c5)C(=O)[C@H]3N(CCCCCO)C(=O)[C@@H]4C12 (stereo partly specified) | 0.601 |
| CN1C(=O)C2C=CC(C(O)c3ccccc3)N(N3CCCCC3)C2C1=O (stereo unspecified) | 0.819 |

| SMILES | z-score |
| --- | --- |
| C=C(C(=O)CC[C@H](OC(C)=O)c1ccccc1OCCO)C(C)C | 9.01 (active) |
| C=C(CCCC)C(=O)CC[C@@H](OC(C)=O)c1ccc(CO)o1 | -0.35 |
| CC(C)(C)OC(=O)CC[C@]1(C(=O)NCCN2CCOCC2)COC(c2ccc(OCCCO)cc2)=N1 | 0.157 |
| C=CCOC(=O)[C@H]1[C@@H]2C(=O)O[C@@H](c3ccccc3)[C@@H](c3ccccc3)N2[C@@H](c2ccc(OCCOC(=O)[C@H]3C[C@H]4C(=O)N[C@@H](CCCCN(C)C)C(=O)N4[C@H]3c3cccc(OCCO)c3)cc2)[C@]12C(=O)Nc1ccc(I)cc12 | -0.671 |
| [N-]=[N+]=Nc1ccccc1C[C@]1(C(=O)NCc2ccccc2)N=C(c2ccc(OCCCO)cc2)O[C@H]1c1ccccc1N=[N+]=[N-] | 1.77 |
| CCOC(=O)C1=CC[C@@H](c2ccccc2)N(S(=O)(=O)c2ccc(C)cc2)[C@H]1c1ccc(CC)cc1 | 0.136 |
| COCC(=C=CC[C@H](O)c1ccccc1OCCO)CCO | 2.48 |
| COc1ccc(C(=O)Nc2ccc(CN3C(=O)[C@]4(O[C@H](CC(=O)N5CCC[C@H]5CO)[C@@H]([Si](C)(C)c5ccc(OC)cc5)[C@@H]4C)c4ccccc43)cc2)cc1 | 2.62 |
| C=C(C)[C@@H]1CC=C(C(O)C2C=CC3C(=O)NC(=O)C3N2Nc2ccc(Cl)cc2Cl)CC1 (stereo partly specified) | 0.815 |
| O=C1O[C@@H](c2ccccc2)[C@@H](c2ccccc2)N2[C@@H](c3ccc(OCCO)cc3)[C@]3(C(=O)Nc4ccc(C#CCCO)cc43)[C@@H](C(=O)NC[C@H](O)c3ccccc3)[C@H]12 | -0.141 |
| O=C1[C@H]2C=C(Br)[C@H](C[C@@H]2OCCCCCCO)[C@@]12CO2 | 0.577 |
| C=CCNC(=O)[C@@H]1[C@H]2C(=O)O[C@H](c3ccccc3)[C@H](c3ccccc3)N2[C@H](c2ccc(OCCO)cc2)[C@@]12C(=O)N(C(=O)OCCOC)c1ccc(C#CCNC(N)=O)cc12 | 0.505 |
| O=C1NC(=O)C2C1C=CC(C(O)c1ccc(I)cc1)N2Nc1ccccn1 (stereo unspecified) | 0.636 |
| COc1cc2c(cc1OC)CN(C(=O)[C@H]1[C@@H]3C(=O)O[C@@H](c4ccccc4)[C@@H](c4ccccc4)N3[C@@H](c3ccccc3OCCO)[C@]13C(=O)Nc1ccc(C#CCCO)cc13)CC2 | 0.712 |
| C=CCC(OC(C)=O)[C@@H]1[C@@H](N(Cc2ccc(-c3cccc(C(F)(F)F)c3)o2)C(=O)c2cccc3ccccc23)c2cc(OCCCO)ccc2N1C(=O)Cc1ccc2ccccc2c1 (stereo partly specified) | 0.307 |
| C=CCN1C(=O)[C@]2(O[C@H](CCO)[C@@H]([Si](C)(C)c3ccc(OC)cc3)[C@@H]2C)c2cc(N(C=O)c3ccccc3)ccc21 | 32.2 (active) |
| COC(=O)c1c2oc(c1C(=O)OC)C(=O)NC1(CCCCC1)c1cn(nn1)C[C@H](Cc1ccccc1)NC(=O)N[C@H](CO)CC2 | 3.49 |
| CCN(CC)c1ccc(N2CC=CC34O[C@@H]5C=CCOC(=O)[C@@H]5[C@H]3C(=O)N(CCCCCCO)[C@@H]4C2=O)cc1 (stereo partly specified) | -0.488 |
